This note sets out measurements from PubChem BioAssay AID2284129 (EPA ToxCast).

Active and inactive are the calls of the source. How the source made its calls: active means hit-call score of the fitted dose curve at least 0.9, where 1 is the maximum; inactive means score below 0.9.

For orientation: AC50 means the midpoint of the concentration-response curve, whichever way the signal moves.

The target in the assay is human Cyclooxygenase COX2, PTGS2 (gene 5743) (UniProt P35354). As to the kind of experiment: ERF_FR_ENZ_hPTGS2: Eurofins (ERF) Enzymatic LeadHunter Assay for human Cyclooxygenase COX2, conducted at France lab site. As to the method: ERF_FR_ENZ_hPTGS2 is a biochemical, single-readout assay that uses extracted gene-proteins in a cell-free assay. Measurements were taken 0.083 hour after chemical dosing in a 96-well plate. See COX2 Human Cyclooxygenase Enzymatic Assay, Cerep.ERF_FR_ENZ_hPTGS2 is an assay component calculated from the ERF_FR_ENZ_hPTGS2 assay. It is designed to measure enzyme activity using a type of enzyme reporter as detected by fluorescence intensity with fluorimetry technology.Data from the assay component ERF_FR_ENZ_hPTGS2 was analyzed at the assay endpoint, ERF_FR_ENZ_hPTGS2, in the positive analysis fitting direction relative to DMSO as the negative control and baseline of activity. Using a type of enzyme reporter, loss-of-signal activity can be used to understand changes in binding as they relate to gene PTGS2. To generalize the intended target to other relatable targets, this assay endpoint is annotated to the stress response intended target family, where the subfamily is cyclooxygenase.
Chain of human Cyclooxygenase COX2, PTGS2 (gene 5743) (P35354 whole entry, looked up): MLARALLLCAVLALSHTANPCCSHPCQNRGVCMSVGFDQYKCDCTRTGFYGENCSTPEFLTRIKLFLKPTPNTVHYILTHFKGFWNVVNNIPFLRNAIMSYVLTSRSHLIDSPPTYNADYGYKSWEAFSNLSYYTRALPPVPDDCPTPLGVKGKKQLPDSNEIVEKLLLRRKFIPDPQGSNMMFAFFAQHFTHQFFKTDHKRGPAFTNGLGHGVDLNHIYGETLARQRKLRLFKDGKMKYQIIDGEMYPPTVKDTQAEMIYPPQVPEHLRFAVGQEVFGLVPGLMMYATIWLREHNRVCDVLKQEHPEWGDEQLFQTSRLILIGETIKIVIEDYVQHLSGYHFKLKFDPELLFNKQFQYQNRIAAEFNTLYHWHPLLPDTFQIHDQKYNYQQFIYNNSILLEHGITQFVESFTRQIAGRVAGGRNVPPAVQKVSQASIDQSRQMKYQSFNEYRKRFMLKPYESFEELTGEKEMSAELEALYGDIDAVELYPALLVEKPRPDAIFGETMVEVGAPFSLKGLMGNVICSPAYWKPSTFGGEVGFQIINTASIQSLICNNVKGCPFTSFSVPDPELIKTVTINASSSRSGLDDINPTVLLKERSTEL
Human cells are incubated for 5 minutes at room temprature with Arachidonic acid (1.2uM) + ADHP (25 uM) as sunstrate and ns-398 as control inhibitor. Test Sample Requirements: Minimum for 1) Screen: 60 ul of 10 mM stock -OR- 1 mg (pre-weighed) for 10 uM final testing. 2) Dose Response: 90 ul of 10 mM stock -OR- 1 mg (pre-weighed) for a top concentration at 10 uM.
On to `COc1cc(CCC(=O)CC(=O)CCc2ccc(O)c(OC)c2)ccc1O`, for which the AC50 was 274 nM (active).
